# OPRM1-OPRD1 ag: agonists of OPRM1-OPRD1 heterodimerization, primary screen, cell-based, luminescence; cells; activation, % at 9.3 µM; 340,000 tested, 0.3% active; in the data active = activation above about 18%;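 note: 0% = vehicle-treated cells and 100% = reference agonist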
# Target sequence (P35372 whole entry, looked up): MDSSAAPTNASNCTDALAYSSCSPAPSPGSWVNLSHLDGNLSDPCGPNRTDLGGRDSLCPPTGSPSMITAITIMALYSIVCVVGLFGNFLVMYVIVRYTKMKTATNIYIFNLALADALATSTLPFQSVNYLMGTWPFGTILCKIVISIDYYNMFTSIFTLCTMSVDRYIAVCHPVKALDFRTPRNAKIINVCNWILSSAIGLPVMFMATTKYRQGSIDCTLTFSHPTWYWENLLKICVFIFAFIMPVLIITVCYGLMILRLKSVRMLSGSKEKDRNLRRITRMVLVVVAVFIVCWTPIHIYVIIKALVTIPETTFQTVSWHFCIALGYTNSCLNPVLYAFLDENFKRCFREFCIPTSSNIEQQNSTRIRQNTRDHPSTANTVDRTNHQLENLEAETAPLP
# Target sequence (P41143 whole entry, looked up): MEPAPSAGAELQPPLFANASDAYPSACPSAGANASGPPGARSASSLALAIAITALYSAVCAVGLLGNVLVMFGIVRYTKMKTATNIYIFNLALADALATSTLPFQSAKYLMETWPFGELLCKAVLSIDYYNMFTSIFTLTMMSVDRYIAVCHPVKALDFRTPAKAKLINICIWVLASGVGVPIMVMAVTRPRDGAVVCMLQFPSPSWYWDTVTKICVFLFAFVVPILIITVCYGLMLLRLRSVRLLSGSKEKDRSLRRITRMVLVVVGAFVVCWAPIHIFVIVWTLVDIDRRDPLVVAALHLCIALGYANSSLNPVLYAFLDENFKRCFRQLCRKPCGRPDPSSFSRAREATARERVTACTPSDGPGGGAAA
# HTR5A ag: HTR5A agonists in luminescence cell assay, primary screen, counter-screen for OPRM1-OPRD1 heterodimer agonist project, full-deck HTS. cell-based. AID 504692, 2011. activation, % at 9.3 µM. 5-hydroxytryptamine receptor 5A (Homo sapiens), P47898. 340,000 tested, 0.61% active; in the data active = activation mostly above about 9.5%, no sharp cut-off; inactive = mostly below about 7.6%;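 note: 0% = cells with vehicle only and 100% = reference agonist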
# HTR5A inv ag: HTR5A inverse agonists in luminescence cell assay, primary screen, counter-screen for OPRM1-OPRD1 heterodimer inverse agonist project, full-deck HTS; 340,000 tested, 0.083% active; inhibition, % at 9.3 µM; HTR5A cell line, inverse agonism; 5-hydroxytryptamine receptor 5A (Homo sapiens), P47898; in the data active = inhibition mostly above about 23%, no sharp cut-off; inactive = mostly below about 18%;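 note: 0% = cells with DMSO and 100% = no-cell wells with DMSO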
# OPRM1-OPRD1 inv: inverse agonists of MOR-DOR heterodimerization, primary screen, cell-based, luminescence; inhibition, % at 9.3 µM; cell-based MOR-DOR heterodimer luminescence, inverse agonism; Mu-type opioid receptor (Homo sapiens) + Delta-type opioid receptor (Homo sapiens), …; 340,000 tested, 0.21% active; in the data active = inhibition above about 22%, passing the limit was not always enough;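 note: 0% = cells with DMSO and 100% = wells without cells with DMSO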
# Starred values were filed as active, the others as inactive. This is a sample that favours compounds with a hit; in the whole collection about 1.1% have one here.
SMILES,OPRM1-OPRD1 ag,HTR5A ag,HTR5A inv ag,OPRM1-OPRD1 inv
O=C(Nc1cccnc1)c1cc(-c2cccc(Br)c2)nc2ccccc12,10,13*,-7,-51
CCCn1c(CCC(=O)O)nc2cc(S(N)(=O)=O)ccc21,-3,6,16,13
C=CCN1C(=O)c2oc3ccccc3c(=O)c2C1c1ccc(O)c(OC)c1 (stereo not given),-2,2,-6,9
Cc1nc(N2CCCCC2)c2c(C)c(C(=O)Nc3cccc(C(F)(F)F)c3)sc2n1,10,14*,0,-68
CCN(c1ccccc1)S(=O)(=O)c1ccc(C(=O)NCC(c2cccs2)N(C)C)cc1 (stereo not given),-1,-2,6,6
Brc1ccc(-c2csc(-c3c[nH]c4ccccc34)n2)cc1,0,1,-2,-1
CCCN1CCC(=NNC(=O)c2ccc(Br)o2)CC1,0,3,-7,-3
CCc1nnc(NC(=O)COc2ccc3c(c2)OCO3)s1,0,2,-6,0
COc1ccc2c(C#CCCO)c(-c3ccc(S(C)(=O)=O)cc3)sc2c1,-1,13*,-45,4
CN(C(=O)COC(=O)C12CC3CC(CC(Cl)(C3)C1)C2)c1ccccc1,4,11*,-40,-23
COc1ccc(CN(CCN(C)C)c2ccccn2)cc1,-3,8,-30,15
CC(C)[C@H](NS(=O)(=O)c1ccccc1F)C(=O)NC1CCCCC1,-2,3,-9,7
CC1CN(c2ncnc3c2c(-c2ccccc2)cn3-c2ccc(F)cc2)CC(C)O1 (stereo not given),-13,-21,77*,62*
O=C1CC(c2cccc(Cl)c2)Cc2nc(N3CCOCC3)ncc21 (stereo not given),0,13*,13,2
Cc1ccc(S(=O)(=O)NCCNc2ccc(Br)c(C)c2)cc1,5,11,-14,-17
COc1ccc(CN(C(=O)CSc2nnc(-c3ccc(F)cc3)o2)c2ccc(F)cc2)cc1,3,7,-18,-14
Cn1cccc1C(=O)NCC(c1ccco1)N1CCCCC1 (stereo not given),-3,-1,21,16
Cc1c(CCOC(=O)CC23CC4CC(CC(C)(C4)C2)C3)sc[n+]1CC(=O)c1ccccc1,-3,13*,4,15
COc1cc2c(c(OC)c1OC)C(=O)C(=Cc1ccccc1)O2,-2,0,1,10
Cc1cc(C(=O)CSc2nc(N)cc(=O)[nH]2)c(C)n1CC1CCCO1 (stereo not given),-2,-1,6,11
COc1cccc(/C=N/NC(=O)CCn2c3ccccc3c3ccccc32)c1,4,12*,-21,-23
CCCCn1c(SCC(=O)NC(=O)Cc2ccccc2)nc2ccccc2c1=O,-2,-3,-3,8
COc1ccc(C2Nc3ccccc3C(=O)N2c2ccccc2)cc1COc1ccccn1 (stereo not given),-2,5,11,9
COc1cc2c(cc1OC)C(c1ccc(OC)c(OC)c1OC)CC(=O)N2 (stereo not given),-2,10*,-37,10
CCC1Nc2ncnc(N3CCN(c4ccccc4)CC3)c2N(Cc2ccccc2)C1=O (stereo not given),-13,-12,49*,60*
SMILES,OPRM1-OPRD1 ag,HTR5A ag,HTR5A inv ag,OPRM1-OPRD1 inv
COc1ccc(CNC(=O)COC(=O)c2c(NC(C)=O)sc(C)c2C)cc1,0,14*,-10,0
O=C(NCCN1C(=O)S/C(=C\c2cccnc2)C1=O)C1=NN(c2ccccc2)C(=O)CC1,-2,-2,5,12
CCc1ccccc1NC(=O)CCNC(=O)Cn1ccc2ccccc2c1=O,-1,-3,0,6
O=[N+]([O-])c1c(Nc2ccccc2O)cc(Cl)c2nonc12,-6,-12,8,29*
CCC1Nc2ncnc(N3CCN(c4ccccn4)CC3)c2N(Cc2ccc(Br)cc2)C1=O (stereo not given),-15,-29,80*,86*
Cc1cc(C(=O)CSc2nc3ccccc3[nH]2)c(C)n1CC1CCCO1 (stereo not given),18,13*,-21,-102
CC(Sc1nnc(CNC(=O)c2ccco2)n1C)C(=O)Nc1nccs1 (stereo not given),-2,4,-11,11
N#Cc1ccc(Nc2nc(-c3ccc(O)cc3O)cs2)cc1C(F)(F)F,4,13*,-27,-23
CCn1cc([N+](=O)[O-])c(C(=O)N2CCN(C(=O)c3ccco3)CC2)n1,-1,14*,26,5
CC1=C/C(=C(\c2cc(C)c(O)c(Br)c2)c2ccccc2S(=O)(=O)O)C=C(Br)C1=O,-5,-11,8,28*
COc1cccc(NC(=O)Nc2ccc3c(c2)N(C)C(=O)CS3)c1,0,5,4,1
NC(=O)COC(=O)c1ccc(S(=O)(=O)N2CCCCCC2)cc1,-3,-1,3,17
